Our source for the Potency values is PubChem BioAssay (NCATS).

Records with an inconclusive call do not appear. The source made the active and inactive calls. Calls come from the whole dose curve; as a rule, active = well fitted inhibition curve with a large enough effect; inconclusive = small, poorly fitted or top-dose-only effect; inactive = flat fitted curve, though single readings scatter.

Common to all, as to experiment: qHTS profiling for inhibitors of Plasmodium falciparum proliferation (AID 504749); note: nearly all actives have a fitted effect of over 60% in size
Settings in all cases: P. falciparum in erythrocytes, SYBR Green DNA, 72 h; series mostly up to 28.7 µM

The test system of one experiment is C2A. The gist of the method:
(§1)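 Readout was DNA-dye fluorescence from lysed cultures, ex 485/em 535 nm. Parasitized red cells had grown 72 h with compound; data scaled between 0.29 uM artemisinin and DMSO wells and corrected using vehicle-only plates.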

Another experiment relates to CP185. The procedure, abridged:
as §1

The next experiment has as its system CP192. The procedure, abridged:
as §1

The next experiment has as its system CP194. The procedure, abridged: as §1
The test system of a further experiment is CP201. The gist of the method:
as §1

Another experiment concerns CP237. The procedure, abridged:
as §1

For the next experiment, the system named is CP238. The procedure, abridged: as §1
The subject of a further experiment is CP247. The procedure, abridged:
as §1

Another experiment relates to CP262. The procedure, abridged: as §1
For another experiment, the system named is CP266. The procedure, abridged: as §1
Another experiment deals with CP268. The procedure, abridged: as §1
A further experiment deals with CP269. The procedure, abridged:
as §1

For the next experiment, the system named is CP305. The procedure, abridged:
as §1

The subject of a further experiment is CP325. The gist of the method: as §1
A further experiment concerns CP329. The procedure, abridged: as §1
In a further experiment the test system is P94_40. The procedure, abridged: as §1
Another experiment deals with PAD. The gist of the method: as §1
For the next experiment, the system named is PC49. The procedure, abridged: as §1
For the next experiment, the system named is SC27B. The gist of the method:
as §1

Another experiment deals with TAB109. The procedure, abridged: as §1
Potency is the fitted concentration of half-maximal effect.

`CC(C)(C)NC[C@@H](O)c1ccc(O)c(CO)n1`: the Potency entry in the experiment with C2A, with CP185, with CP192, with CP194, with CP201 and in the experiment with CP237 was “inactive” in each case. Moreover, the Potency result in the experiment with CP238, in the experiment on CP247, with CP262, in the experiment with CP266, with CP268 and in the experiment with CP269 was “inactive” throughout. Also, the Potency entry with CP305, with CP325, with CP329, in the experiment on P94_40, in the experiment on PAD and with PC49 was “inactive” in each case. The Potency entry in the experiment on SC27B and in the experiment with TAB109 was “inactive” in each case.

Consider `NS(=O)(=O)c1cc2c(cc1Cl)N[C@H](Cc1ccccc1)NS2(=O)=O`, for which the Potency result in the experiment with C2A, with CP185, in the experiment on CP192, in the experiment with CP194, with CP201 and in the experiment on CP237 was “inactive” throughout. In addition, the Potency entry in the experiment on CP238, in the experiment on CP247, with CP262, with CP266, in the experiment on CP268 and in the experiment with CP269 was “inactive” throughout. In addition, the Potency entry with CP305, in the experiment on CP325, with CP329, in the experiment on P94_40, in the experiment on PAD and in the experiment on PC49 was “inactive” in each case. The Potency result in the experiment on SC27B and with TAB109 was “inactive” each time.

Take `C[C@]12CC[C@H]3c4ccc(O)cc4CC[C@@H]3[C@H]1CC[C@@H]2OC(=O)CCC1CCCC1`: the Potency entry in the experiment with C2A, in the experiment on CP185, in the experiment with CP192, in the experiment on CP194, in the experiment on CP201 and in the experiment on CP238 was “inactive” in each case. Moreover, the Potency entry in the experiment with CP247, with CP262, in the experiment with CP266, in the experiment with CP268, in the experiment on CP269 and in the experiment on CP305 was “inactive” in each case. The Potency entry in the experiment with CP325, in the experiment with CP329, in the experiment with P94_40, in the experiment with PC49, with SC27B and in the experiment with TAB109 was “inactive” throughout. Further, the Potency is 8.91 µM (active) with CP237 and 10 µM (active) in the experiment on PAD.

With `Cc1cn([C@H]2C[C@H](N=[N+]=[N-])[C@H](CO)O2)c(=O)[nH]c1=O`, the Potency result in the experiment with C2A, with CP185, in the experiment on CP192, in the experiment with CP194, in the experiment with CP201 and with CP237 was “inactive” each time. The Potency result in the experiment with CP238, in the experiment on CP247, in the experiment on CP262, with CP266, in the experiment with CP268 and in the experiment on CP269 was “inactive” throughout. For the same compound, the Potency result with CP305, with CP325, in the experiment on CP329, in the experiment on P94_40, in the experiment with PAD and in the experiment on PC49 was “inactive” each time. For the same compound, the Potency entry in the experiment on SC27B and with TAB109 was “inactive” in each case.
